Values joined by “and” are separate entries in the source; they are usually repeats but may differ in a detail not shown here. Equal values may be shown once. Inconclusive results are not listed. Entries that show only a call come without a potency. Some structures have more than one record in an assay (separate samples or runs), and their calls can disagree. Active and inactive are the calls of the source. Calls follow the shape of the dose curve; as a rule, active = well fitted curve in the direction sought with a large enough effect in the repeat runs; inconclusive = weak or mixed curves; inactive = no such curve, though single readings can be large; an effect the other way counts as inactive or inconclusive.
Columns and labels:
[1] = Caspase-3/7 induction in HepG2 cells by small molecules, qHTS assay (AID 1346978); also: nearly all actives have a fitted effect of over 15% in size
How it was run: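 Wild-type HepG2 cells (2,000/well) were settled 5 h at 37 C, 5% CO2, then exposed to compounds in DMSO for 17 h. Caspase-3/7 activity was read by luminescence 30 min after adding Caspase-Glo 3/7 reagent at room temperature.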

[2] = Caspase-3/7 induction in CHO-K1 cells by small molecules, qHTS cell viability counter screen (AID 1346979); also: nearly all actives have a fitted effect of over 35% in size; also: potency is read from the fitted curve at half-maximal effect
How it was run: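 Cells (CHO-K1, wild type) are plated at 1,500 per well and incubated 5hr. Test compounds in DMSO are then pinned in, followed by 16hr at 37C and 5% CO2. Viability is read by CellTiter-Fluor fluorescence after 1hr.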

[3] = Caspase-3/7 induction in CHO-K1 cells by small molecules, qHTS assay (AID 1346980); also: nearly all actives have a fitted effect of over 15% in size
How it was run: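 Wild-type cells were seeded at 1,500 per well and settled 5 hr at 37 C, 5% CO2, then exposed to DMSO-dissolved compounds for 17 hr. Caspase-Glo 3/7 reagent was added, and luminescence was read after 30min at room temperature.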

[4] = Caspase-3/7 induction in HepG2 cells by small molecules, qHTS cell viability counter screen (AID 1346981); also: nearly all actives have a fitted effect of over 30% in size; also: potency is read from the fitted curve at half-maximal effect
How it was run: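 Counter screen for cytotoxicity: HepG2 exposed 16 hr to compounds, then CellTiter-Fluor viability signal (fluorescence, 1 hr reagent incubation).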

[5] = target: Nuclear receptor subfamily 1 group I member 2 (Homo sapiens) (UniProt O75469); experiment: Human pregnane X receptor (PXR) small molecule agonists, qHTS assay (AID 1346982); also: nearly all actives have a fitted effect of over 35% in size; also: potency is read from the fitted curve at half-maximal effect
How it was run: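 Luminescence (ONE-Glo, 30 min RT) after 24 hr compound exposure of PXR-Luc HepG2 cells; cells rested 5 hr post-plating in 5% charcoal-stripped FBS medium.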

[6] = target: Cytochrome P450 2D6 (Homo sapiens) (UniProt P10635); experiment: Cytochrome P450 Family 2 Subfamily D Member 6 (CYP2D6) small molecule antagonists: luciferase reporter qHTS assay (AID 1671196); also: nearly all actives have a fitted effect of over 50% in size; also: potency is read from the fitted curve at half-maximal effect
How it was run: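 Inhibition of CYP2D6 was gauged by loss of luminescence, since light produced tracks the luciferin generated from a proluciferin substrate. A 10 min room-temperature preincubation preceded 1 h NADPH-supported turnover.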

[7] = target: Cytochrome P450 2C19 (Homo sapiens) (UniProt P33261); experiment: Cytochrome P450 Family 2 Subfamily C Member 19 (CYP2C19) small molecule antagonists: luciferase reporter qHTS assay (AID 1671197); also: nearly all actives have a fitted effect of over 65% in size; also: potency is read from the fitted curve at half-maximal effect
How it was run: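 Light output is proportional to CYP2C19 activity: proluciferin substrate is converted to luciferin, then detected by a luciferin detection reagent that also stops the 1 h, 37C NADPH-driven reaction. Ketoconazole serves as positive control.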

[8] = target: Cytochrome P450 2C9 (Homo sapiens) (UniProt P11712); experiment: Cytochrome P450 Family 2 Subfamily C Member 9 (CYP2C9) small molecule antagonists: luciferase reporter qHTS assay (AID 1671198); also: nearly all actives have a fitted effect of over 50% in size; also: potency is read from the fitted curve at half-maximal effect
How it was run: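 CYP2C9 activity was measured with a P450-Glo proluciferin substrate. Enzyme–substrate mix was held with compound for 10 min at room temperature, then NADPH regeneration solution was added for 1 h at 37C. Luciferin product was read as luminescence.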

[9] = target: Cytochrome P450 1A2 (Homo sapiens) (UniProt P05177); experiment: Cytochrome P450 Family 1 Subfamily A Member 2 (CYP1A2) small molecule antagonists: luciferase reporter qHTS assay (AID 1671199); also: nearly all actives have a fitted effect of over 50% in size; also: potency is read from the fitted curve at half-maximal effect
How it was run: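 Signal from luciferin formed by CYP1A2 from a proluciferin substrate is read as luminescence, expressed in relative luminescence units. Compounds sit with enzyme 10 min, NADPH-driven reaction runs 1 h, all at room temperature.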

[10] = target: Voltage-gated inwardly rectifying potassium channel KCNH2 (Homo sapiens) (UniProt Q12809); experiment: Human Ether-a-go-go-Related Gene (hERG) channel small molecule antagonists: fluorescence cell-based qHTS assay (AID 1671200);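 also: hERG-expressing U2OS cells given a thallium stimulus after FluxOR II dye loading; series mostly up to about 77 µM; nearly all actives have a fitted effect of over 50% in size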
How it was run: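 Channel function was assessed by thallium flux. Cells seeded the previous day and kept at 37 C took up FluxOR II dye over 1 h in the dark at room temperature, then sat another 10 min before stimulation.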

[11] = target: Cytochrome P450 3A4 (Homo sapiens) (UniProt P08684); experiment: Cytochrome P450 Family 3 Subfamily A Member 4 (CYP3A4) small molecule antagonists: luciferase reporter qHTS assay (AID 1671201); also: nearly all actives have a fitted effect of over 50% in size; also: potency is read from the fitted curve at half-maximal effect
How it was run: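 Compounds in DMSO were pin-transferred onto CYP3A4 enzyme-substrate mix and held 10 min at room temperature. NADPH regenerating solution started the reaction for 1 h; luciferin detection reagent stopped it, and luminescence was read after 20 min.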

[12] = target: Nuclear receptor subfamily 1 group I member 2 (Homo sapiens) (UniProt O75469); experiment: CYP3A4 induction through human pregnane X receptor (PXR) by small molecules, qHTS assay (AID 1346984); also: nearly all actives have a fitted effect of over 40% in size
How it was run: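 DPX-2 reporter cells; 24h cpd, 37C; Luciferin-IPA 3uM final x3h; One-Glo 30 min RT; lumi read.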

Cytochrome P450 2D6 (Homo sapiens), sequence (P10635 whole entry, looked up): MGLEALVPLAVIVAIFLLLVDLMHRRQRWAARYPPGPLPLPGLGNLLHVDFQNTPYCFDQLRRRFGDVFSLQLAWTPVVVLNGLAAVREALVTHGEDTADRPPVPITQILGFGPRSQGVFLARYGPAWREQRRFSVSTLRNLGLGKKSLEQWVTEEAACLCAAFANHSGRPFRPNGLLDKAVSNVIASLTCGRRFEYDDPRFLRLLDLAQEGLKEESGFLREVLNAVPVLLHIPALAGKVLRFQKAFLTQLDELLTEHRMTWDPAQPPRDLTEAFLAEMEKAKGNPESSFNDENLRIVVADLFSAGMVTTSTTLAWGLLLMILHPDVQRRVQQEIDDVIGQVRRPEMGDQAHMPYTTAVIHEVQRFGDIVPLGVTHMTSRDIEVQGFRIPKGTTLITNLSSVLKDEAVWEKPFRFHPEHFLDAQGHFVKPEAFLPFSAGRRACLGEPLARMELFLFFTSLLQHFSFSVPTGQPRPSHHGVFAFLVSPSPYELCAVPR
Cytochrome P450 3A4 (Homo sapiens), sequence (P08684 whole entry, looked up): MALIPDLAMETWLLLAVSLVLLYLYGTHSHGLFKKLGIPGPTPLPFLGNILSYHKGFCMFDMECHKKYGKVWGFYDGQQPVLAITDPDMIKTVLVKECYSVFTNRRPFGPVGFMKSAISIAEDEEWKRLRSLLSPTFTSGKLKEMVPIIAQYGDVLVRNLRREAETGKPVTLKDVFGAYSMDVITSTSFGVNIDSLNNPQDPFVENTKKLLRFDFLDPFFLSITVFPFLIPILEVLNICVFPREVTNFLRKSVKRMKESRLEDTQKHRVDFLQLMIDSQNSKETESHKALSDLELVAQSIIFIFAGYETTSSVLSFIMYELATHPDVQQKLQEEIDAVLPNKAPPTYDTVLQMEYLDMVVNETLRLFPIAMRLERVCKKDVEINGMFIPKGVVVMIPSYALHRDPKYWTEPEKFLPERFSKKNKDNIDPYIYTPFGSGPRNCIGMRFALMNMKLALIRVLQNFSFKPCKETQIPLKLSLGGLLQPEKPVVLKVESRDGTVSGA
Voltage-gated inwardly rectifying potassium channel KCNH2 (Homo sapiens), sequence (Q12809 whole entry, looked up): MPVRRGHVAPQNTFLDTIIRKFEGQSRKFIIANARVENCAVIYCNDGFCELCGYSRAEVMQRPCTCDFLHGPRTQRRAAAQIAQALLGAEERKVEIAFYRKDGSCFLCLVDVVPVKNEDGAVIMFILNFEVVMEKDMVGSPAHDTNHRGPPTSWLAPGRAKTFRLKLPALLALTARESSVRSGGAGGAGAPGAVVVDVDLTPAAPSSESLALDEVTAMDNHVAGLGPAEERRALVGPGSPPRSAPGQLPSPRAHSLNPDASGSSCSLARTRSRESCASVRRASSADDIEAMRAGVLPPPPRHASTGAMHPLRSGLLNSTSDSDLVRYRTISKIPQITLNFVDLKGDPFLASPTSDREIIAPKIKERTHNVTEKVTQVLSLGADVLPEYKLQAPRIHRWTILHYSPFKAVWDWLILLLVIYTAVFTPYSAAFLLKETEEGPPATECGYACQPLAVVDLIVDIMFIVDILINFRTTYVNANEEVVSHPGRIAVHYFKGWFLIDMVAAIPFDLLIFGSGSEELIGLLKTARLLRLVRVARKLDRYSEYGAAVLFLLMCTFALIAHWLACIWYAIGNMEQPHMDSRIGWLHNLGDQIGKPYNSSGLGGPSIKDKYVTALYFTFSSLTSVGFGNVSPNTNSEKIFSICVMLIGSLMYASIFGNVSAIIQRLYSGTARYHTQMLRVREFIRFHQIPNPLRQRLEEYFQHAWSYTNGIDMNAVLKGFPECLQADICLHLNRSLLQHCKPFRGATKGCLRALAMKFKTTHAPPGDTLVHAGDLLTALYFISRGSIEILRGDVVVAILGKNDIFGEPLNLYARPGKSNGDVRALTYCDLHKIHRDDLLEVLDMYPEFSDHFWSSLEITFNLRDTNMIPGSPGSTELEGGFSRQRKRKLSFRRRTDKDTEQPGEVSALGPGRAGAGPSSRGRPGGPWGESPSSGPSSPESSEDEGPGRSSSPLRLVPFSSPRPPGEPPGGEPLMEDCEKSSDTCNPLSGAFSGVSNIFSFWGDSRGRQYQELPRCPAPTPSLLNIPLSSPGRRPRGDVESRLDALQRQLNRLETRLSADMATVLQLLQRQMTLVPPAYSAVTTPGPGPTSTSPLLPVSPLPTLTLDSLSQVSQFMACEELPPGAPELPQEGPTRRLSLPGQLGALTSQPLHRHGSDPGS
Cytochrome P450 1A2 (Homo sapiens), sequence (P05177 whole entry, looked up): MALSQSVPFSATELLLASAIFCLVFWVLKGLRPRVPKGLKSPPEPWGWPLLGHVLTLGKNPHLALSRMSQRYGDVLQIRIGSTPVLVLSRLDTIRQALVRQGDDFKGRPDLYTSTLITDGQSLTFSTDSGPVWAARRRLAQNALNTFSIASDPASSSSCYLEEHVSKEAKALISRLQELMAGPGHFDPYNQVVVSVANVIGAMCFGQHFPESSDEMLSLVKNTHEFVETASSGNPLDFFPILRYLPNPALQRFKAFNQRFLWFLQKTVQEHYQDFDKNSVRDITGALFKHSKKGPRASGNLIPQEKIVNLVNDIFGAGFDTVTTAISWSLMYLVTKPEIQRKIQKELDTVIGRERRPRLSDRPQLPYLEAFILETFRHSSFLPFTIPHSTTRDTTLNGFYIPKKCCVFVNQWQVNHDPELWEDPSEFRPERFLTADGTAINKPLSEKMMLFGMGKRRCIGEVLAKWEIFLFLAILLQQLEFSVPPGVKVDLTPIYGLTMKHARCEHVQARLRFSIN
Cytochrome P450 2C19 (Homo sapiens), sequence (P33261 whole entry, looked up): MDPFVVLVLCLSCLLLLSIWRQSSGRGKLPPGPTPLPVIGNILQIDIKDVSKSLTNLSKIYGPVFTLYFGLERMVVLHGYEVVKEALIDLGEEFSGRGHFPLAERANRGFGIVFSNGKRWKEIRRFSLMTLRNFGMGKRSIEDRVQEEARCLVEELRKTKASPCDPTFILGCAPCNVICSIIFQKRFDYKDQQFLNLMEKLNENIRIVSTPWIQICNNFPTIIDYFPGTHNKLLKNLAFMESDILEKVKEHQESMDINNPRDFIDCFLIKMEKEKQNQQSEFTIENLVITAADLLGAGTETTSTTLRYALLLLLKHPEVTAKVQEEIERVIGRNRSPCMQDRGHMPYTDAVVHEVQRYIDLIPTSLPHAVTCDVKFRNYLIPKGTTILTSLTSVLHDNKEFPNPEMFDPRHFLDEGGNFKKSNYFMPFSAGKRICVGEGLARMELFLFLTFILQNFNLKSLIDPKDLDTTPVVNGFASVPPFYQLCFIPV
Nuclear receptor subfamily 1 group I member 2 (Homo sapiens), sequence (O75469 whole entry, looked up): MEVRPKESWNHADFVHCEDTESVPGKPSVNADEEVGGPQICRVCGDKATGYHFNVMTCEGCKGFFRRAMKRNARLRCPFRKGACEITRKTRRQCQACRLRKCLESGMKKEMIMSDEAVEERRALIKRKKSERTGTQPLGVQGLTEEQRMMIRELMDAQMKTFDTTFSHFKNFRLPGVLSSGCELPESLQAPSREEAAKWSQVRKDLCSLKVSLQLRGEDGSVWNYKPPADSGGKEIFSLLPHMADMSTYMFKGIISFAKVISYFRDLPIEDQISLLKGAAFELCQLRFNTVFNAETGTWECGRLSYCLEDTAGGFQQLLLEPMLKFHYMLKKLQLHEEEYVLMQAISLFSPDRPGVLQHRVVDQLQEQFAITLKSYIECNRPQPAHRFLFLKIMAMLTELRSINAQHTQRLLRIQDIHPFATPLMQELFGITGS
Cytochrome P450 2C9 (Homo sapiens), sequence (P11712 whole entry, looked up): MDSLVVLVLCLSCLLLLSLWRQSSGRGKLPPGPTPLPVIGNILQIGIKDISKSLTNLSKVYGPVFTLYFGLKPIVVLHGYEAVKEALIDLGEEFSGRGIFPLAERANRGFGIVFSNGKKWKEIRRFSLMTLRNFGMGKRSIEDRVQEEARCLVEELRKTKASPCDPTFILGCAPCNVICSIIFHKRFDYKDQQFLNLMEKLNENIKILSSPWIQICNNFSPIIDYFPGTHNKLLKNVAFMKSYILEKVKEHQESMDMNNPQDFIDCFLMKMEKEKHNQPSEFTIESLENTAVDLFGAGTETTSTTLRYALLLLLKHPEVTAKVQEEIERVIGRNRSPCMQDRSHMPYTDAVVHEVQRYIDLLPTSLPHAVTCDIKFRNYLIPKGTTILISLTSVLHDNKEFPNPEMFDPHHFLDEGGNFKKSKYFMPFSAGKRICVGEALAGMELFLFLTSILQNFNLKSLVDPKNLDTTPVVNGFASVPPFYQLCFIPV

| SMILES | Potency [1] | Potency [2] | Potency [3] | Potency [4] | Potency [5] | Potency [6] | Potency [7] | Potency [8] | Potency [9] | Potency [10] | Potency [11] | Potency [12] |
| --- | --- | --- | --- | --- | --- | --- | --- | --- | --- | --- | --- | --- |
| Cc1cccc(C)c1 | inactive | inactive | inactive | inactive | inactive | inactive and 21.8 µM (active) | 68.6 µM (active) and inactive | inactive | inactive | inactive | inactive | – |
| OC[C@H]1O[C@H](O[C@]2(CCl)O[C@H](CCl)[C@@H](O)[C@@H]2O)[C@H](O)[C@@H](O)[C@H]1Cl | inactive | inactive | inactive | inactive | inactive | inactive | inactive | inactive | inactive | inactive | inactive | – |
| CCc1nc(N)nc(N)c1-c1ccc(Cl)cc1 | inactive | inactive | inactive | inactive | 62.1 µM (active) | 9.07 µM (active) and 15.9 µM (active) and 13.8 µM (active) | inactive | inactive | inactive | inactive | – | – |
| NS(=O)(=O)O | inactive | inactive | inactive | inactive | inactive | inactive | 73.7 µM (active) and inactive | inactive | inactive | inactive | inactive | – |
| O=C(Nc1ncc([N+](=O)[O-])s1)c1cccs1 | inactive | 26.6 µM (active) | inactive | 29.8 µM (active) | 0.531 µM (active) | 12.3 µM (active) | 8.71 µM (active) | 5.49 µM (active) | 1.82 µM (active) | inactive | – | inactive |
| Cc1cc(C)nc(NS(=O)(=O)c2ccc(N)cc2)n1 | inactive | inactive | inactive | inactive | inactive | inactive | 80.6 µM (active) and inactive | inactive | inactive | inactive | inactive | – |
| Cc1ncc([N+](=O)[O-])n1C | inactive | inactive | inactive | inactive | inactive | inactive | inactive | inactive | inactive | inactive | inactive | – |
| Cc1ncc([N+](=O)[O-])n1CCO | inactive | inactive | inactive | inactive | inactive | inactive | inactive | inactive | inactive | inactive | inactive | – |
| CN(C)CCOC(C)(c1ccccc1)c1ccccn1 (stereo unspecified) | inactive | inactive | inactive | inactive | inactive | 17.9 µM (active) and 20 µM (active) and 13.8 µM (active) | 40 µM (active) and inactive | inactive | inactive | inactive | inactive | – |
| CC(=O)C(=O)O | inactive | inactive | inactive | inactive | inactive | inactive | inactive | inactive | inactive and 22.4 µM (active) | inactive | inactive | – |
| CCOc1ccc(NC(C)=O)cc1 | inactive | inactive | inactive | inactive | inactive | inactive | – | inactive | – | inactive | inactive | – |
| Nc1c2c(nc3ccccc13)CCCC2 | inactive | inactive | inactive | inactive | 48.6 µM (active) and 38.6 µM (active) and inactive | 3.56 µM (active) and 11.2 µM (active) and 11 µM (active) | 39.9 µM (active) and inactive | inactive | 5.03 µM (active) and 7.1 µM (active) and 7.23 µM (active) | inactive | inactive | – |
| NS(=O)(=O)c1cc2c(cc1Cl)NCNS2(=O)=O | inactive | inactive | inactive | inactive | inactive | inactive | 62.3 µM (active) and inactive | inactive | – | inactive | inactive | – |
| CCN(Cc1c(F)cccc1Cl)c1c([N+](=O)[O-])cc(C(F)(F)F)cc1[N+](=O)[O-] | inactive | 54.5 µM (active) | inactive | inactive | 8.63 µM (active) | inactive | 2.24 µM (active) | 7.96 µM (active) | inactive | inactive | 0.399 µM (active) | – |
| NC1CCCCC1 | inactive | inactive | inactive | inactive | inactive | inactive | 35.8 µM (active) and inactive | inactive | 40.2 µM (active) and inactive | inactive | inactive | – |

From PubChem BioAssay (Tox21)
